# The list is not random: actives were taken first. Their share in the collection is about 21%.
# HCV inh: HCV inhibition; 3.4% of 340,000 active; Potency, µM (doses to about 41.8 µM), inactives show at the top dose activity change, negative = inhibition, most hits filed as inhibitors; Huh7.5.1 HCVcc-Cre infection, luciferase reporter, 44 h; further: potency means the concentration at half of the fitted maximal effect; on the % scale 0 is the no-effect control and ±100 the full control effect
#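 A cell-based infection assay in which seeded cells (1,000 per well) receive test compound after 4 h, are inoculated with HCVcc-Cre at approximately 0.5 moi, and are incubated 44 h before luminescence detection.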
# Cycloheximide cs: counter-screen for Shiga toxin inhibitors: cycloheximide protein synthesis inhibition; 12% of 300,000 active; cell reporter, cycloheximide protein synthesis inhibition counterscreen; max response, %; in the data active means max response mostly above about 13%, no sharp cut-off; inactive means mostly below about 14%; further: read at 38.3 µM for the half of the compounds with a filed dose; 0% is about no effect
# Shiga toxin inh: Shiga toxin inhibition; Vero cells, Shiga toxin protein synthesis inhibition reporter; inhibition, % at 38.7 µM; 9.2% of 290,000 active; in the data active means inhibition mostly above about 28%, no sharp cut-off; inactive means mostly below about 43%; further: 0% is about no effect
# Pf growth 96h: P. falciparum growth inhibition at 96 hour, primary screen for plastid delayed-death inhibitors; Potency, µM (highest dose often 28.7 µM), without a hit: at the highest dose activity change, negative = inhibition, actives largely listed as inhibitors; 6.9% of 320,000 active; P. falciparum luciferase reporter growth, 96 h; further: potency means the concentration at half of the fitted maximal effect; on the % scale 0 is the no-effect control and ±100 the full control effect
#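 P. falciparum expressing integrated firefly luciferase, in erythrocytes at 2% hematocrit, 0.05% parasitemia, incubated with compounds 96 h at 37 C, 5% CO2. Growth inhibition read as loss of luminescence; two-generation exposure targets delayed-death apicoplast inhibitors.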
# HCMV antiviral: inhibitors of human cytomegalovirus | HFF cells, HCMV-luciferase reporter, 72 h; stronger effect = lower value | AID 1259415 | activity change, negative = inhibition, % at 57.5 µM | 4.5% of 410,000 active; in the data active means activity change below about -60%; inconclusive means no clear call, values can overlap the other calls; inactive means above about -39%; further: on the % scale 0 is the no-effect control and ±100 the full control effect
#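 Screen run at 2 compound doses on HFFs infected with reporter HCMV, MOI 1 PFU/cell. Luciferase activity from cell lysates at 72 h post infection gave inhibition relative to buffer-only and Salinomycin wells.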
# Pf growth 48h: inhibits P. falciparum growth in the first generation, 48 h | P. falciparum luciferase growth in erythrocytes, 48 h | Potency, µM (doses to about 28.7 µM), for inactives: at the top dose activity change, negative = inhibition, usual class: inhibitors | 5.9% of 310,000 active; further: potency means the concentration at half of the fitted maximal effect; on the % scale 0 is the no-effect control and ±100 the full control effect
#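 Luciferase-expressing parasites in RBCs, 2% Hct / 0.1% parasitemia final; RPMI 1640 + 0.5% Albumax; 37 C, 5% CO2, one generation; luminescence read-out, lower signal = inhibition.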
# Starred values were filed as active, the others as inactive; u = inconclusive; x = no result given; + = active, no number. Unless noted, the call rests on the fitted dose curve; in most records, active means well fitted inhibition curve with a large enough effect; inconclusive means small, poorly fitted or top-dose-only effect, or another doubt; inactive means no such curve, though single readings can be large or run the other way.
SMILES,HCV inh,Cycloheximide cs,Shiga toxin inh,Pf growth 96h,HCMV antiviral,Pf growth 48h
CC(Sc1ccc(Cl)cc1)C(=O)Nc1ccccc1-c1ccccc1 (configuration not stated),u,3.2,9.8,-2.1%,-38.8,2.33µM*
CCOc1ccc(/C(O)=C2/C(=O)C(=O)N(c3ncccn3)C2c2ccc(C)cc2)cc1 (configuration not stated),10.5%,-1.1,-1.4,36.2%,15.7,1.7%
Cc1cccc(-n2cnc3cc(C(=O)NCC4CCCO4)ccc32)c1 (configuration not stated),x,x,x,x,-1.9,x
COc1ccccc1N1CCN(/N=C/c2cc(OC)c(O)c(OC)c2)CC1,2.3%,2.8,24.4,10.0%,-12.0,-16.1%
CCCOc1ccc(-c2nc(N3CCN(CC)CC3)c3ccccc3n2)cc1,u,14.1,10.2,11.7µM*,u,10.4µM*
NS(=O)(=O)c1ccc(CCNC(=O)CCCCCNc2nc(=S)[nH]c3ccccc23)cc1,9.9%,-1.0,5.7,2.94µM*,21.6,-7.2%
OC(COc1ccc(CNCc2cccnc2)cc1)CN1CCc2ccccc2C1 (configuration not stated),-13.1%,-3.5,-12.3,18.3%,8.9,u
CCOC(=O)C1=C(COC(=O)CCOc2cc(C)ccc2C)NC(=O)NC1C (configuration not stated),-2.8%,x,x,-21.7%,5.7,u
CCc1cc[n+](/C(C(=S)Nc2cccc(C)c2)=C(/[O-])c2ccc(C)c([N+](=O)[O-])c2)cc1,7.0%,-0.9,4.8,0.147µM*,29.0,u
CC(C)N1CCc2c(sc(NC(=O)CCS(=O)(=O)c3ccccc3)c2C(N)=O)C1,-10.7%,3.0,11.5,u,-110.8*,u
CC(=O)N(CCC(Cc1ccccc1)c1ccco1)Cc1ccco1 (configuration not stated),11.2µM*,1.3,11.9,u,24.6,u
CC(C)Nc1ncnc2c1ncn2[C@H]1CN(Cc2ccc(Cl)cc2)C[C@@H](CO)O1,x,x,x,x,21.3,x
O=C(O)CCc1[nH]c2ccccc2c1Sc1ccccc1,28.2%,-4.0,-4.5,1.2%,-32.9,x
CCCCn1cc(S(=O)(=O)c2ccc(CC)cc2)c(=O)c2cc(F)c(N3CCCC(C)C3)cc21 (configuration not stated),x,x,x,x,-0.3,x
Cc1ccccc1NC(=O)c1ccc(S(=O)(=O)C(F)F)cc1,7.0%,18.4*,-3.5,24.6%,31.7,19.8%
CCC(C)(C)NC(=O)C(Sc1ccccc1)c1ccccc1 (configuration not stated),7.5%,-1.1,24.9,10.4µM*,-25.4,u
CC(C)Cn1c(=O)c(-[n+]2ccccc2)c([O-])c2ccccc21,1.8%,8.7,-8.4,13.1µM*,4.2,-4.3%
CCC(C)c1ccccc1NC(=O)COC(=O)c1ccc2[nH]c3c(c2c1)CCCC3 (configuration not stated),u,-1.7,3.1,u,-99.8*,u
COc1ccc(S(=O)(=O)NCCc2sc(-c3cccnc3)nc2C)c(F)c1,x,x,x,x,-5.2,x
COc1ccc(NC(=O)CSc2n[nH]c(-c3ccccc3)n2)cc1Cl,x,x,x,x,-11.5,x
COc1ccc2[nH]c(=O)c(CN(C(=O)c3cccc(Cl)c3)c3ccccc3C)cc2c1,x,x,x,x,17.1,x
Cc1cc(C)c(/C([O-])=C(/C(=S)Nc2ccc(SC(F)F)cc2)[n+]2ccccc2)cc1C,u,15.6,-3.3,u,u,11.7µM*
CC(=O)c1ccc(NC(=S)NCc2ccco2)cc1,-0.3%,35.9*,58.1*,-15.7%,37.7,9.6%
CCc1nc2ccc(C(=O)Nc3nnc(C)s3)cc2nc1CC,u,12.3*,16.3,39.4%,5.2,-17.6%
COc1cc(NC(=O)COc2cc(C)cc3oc(=O)cc(C)c23)cc(OC)c1OC,x,x,x,x,21.1,x
CCN(CC)CCNC(=O)CS(=O)Cc1nc(-c2ccc(Cl)cc2)oc1C (configuration not stated),u,-3.9,-15.0,-3.1%,1.3,-4.2%
O=C(c1ccccc1)c1cn(Cc2ccc(F)cc2)c2ccccc2c1=O,x,x,x,x,-10.4,x
Cc1ccc(CNC(=O)c2c(-c3ccc(F)cc3F)noc2C)o1,x,x,x,x,9.0,x
CCOC(=O)C1(CCOc2ccccc2)CCN(Cc2cccc(OC)c2)CC1,11.2µM*,x,x,x,1.2,x

# Screens as filed in PubChem.
